# Assay results as given in PubChem BioAssay AID1508600 (Functional Genomics Laboratory (NCATS/FGL), 2020).
# Among all 53,000 sequences or so, about 3,700 (7%) were called active.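 How the source made its calls: active means gene knockdowns whose robust z-score for IL-1 alpha signal is at least 2 or at most -2, so actives lie on both sides; inactive means the rest.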 Many of the other results were omitted from the sample, so actives are more common in it than they were.
# Assay: Components of the Cytosolic LPS Sensing Pathway: Gene Identification via Genome-wide siRNA Screen;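 further: robust z of the log signal after scaling to non-targeting control siRNA wells of the plate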
# Details: RAW264.7 macrophages, IL-1a HTRF, actives lie on both sides, screened at 100 nM (by protocol), cells primed 5 h with Pam3CSK4 first
# Method in brief: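 Read-out: IL-1a HTRF on supernatant, divided by plate negative-control median ×100, log-transformed and converted to robust z-score. Cells were RAW264.7 given 100 nM siRNA, Pam3CSK4-primed 5 hours, then LipidA-transfected 24 hour.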
row,Sequence,z-score
1,GCCAGUCAGAUGUACAGUCTT against Pbx1,3.28 (active)
2,GGGAAGCCUUUUUUAUCGGTT against V1rb5,0.838 (inactive)
3,GGAGAACACAGGUGGACUUTT against Ppy,0.125 (inactive)
4,GGACUGAGGAGAGCAAUAUTT against Cts6,-1.29 (inactive)
5,GGGUGUUUGGAGAUUGUGUTT against Heatr3,-2.93 (active)
6,GCCAAGACCUAUGAGUAUATT against Naaladl1,1.33 (inactive)
7,GCAAACGACGAAAGUCCAATT against Usp49,-1.63 (inactive)
8,GGUGUUUCAUAAGAAGGAATT against 1700010H22Rik,-1.01 (inactive)
9,GGAUUCAUAAAAGAAGCAATT against Zfp90,0.8 (inactive)
10,CGAGGCUAACAAACUCAUATT against Guca2a,0.883 (inactive)
11,GCCUUUUGUACUAAGGUCCTT against Zfp715,1.65 (inactive)
12,GGUAAUAGGAGAUACUGUGTT against Gzme,0.624 (inactive)
13,GGUCACUGAACCUAUUUCCTT against Arhgap15,-2.56 (active)
14,GGAUAUCCUUACAAGGACCTT against Tmco3,-0.646 (inactive)
15,GGCAGAUGUACUGAUUAAATT against Tmprss11g,1.05 (inactive)
16,GCGGGUGAAAUACACCAAGTT against Trim28,-2.2 (active)
17,GCUACUAAACAAGCCGGCATT against Msl1,0.341 (inactive)
18,GCUCCUAAUGAAAUGGUUUTT against Kif2a,1.41 (inactive)
19,UGAUAGUCUCCACUAAAUUTT against Gm4884,-0.265 (inactive)
20,GGUGAAAUUGCUCAGAUAATT against Narf,0.387 (inactive)
21,CCAAAUAACCUGCUACGAGTT against Ffar2,0.905 (inactive)
22,GCAGUUCAUGUCCUGAAUATT against Olfr308,-1.49 (inactive)

row,Sequence,z-score
1,GCAGGUCACUUUCUAGAGATT against Srsf3,-2.25 (active)
2,CGGAUCGGUGCGAGAAUAATT against Gpatch3,0.61 (inactive)
3,GGUAGCACUUUGUAUUUUATT against Spg7,0.575 (inactive)
4,GGUGCAAGUUUUGGUGGGATT against Etfbkmt,0.35 (inactive)
5,GGACGAACAGUAUUAUACUTT against Lhx5,2.11 (active)
6,GGCCUCAAGAAUGUAACAGTT against Psmf1,-1.07 (inactive)
7,AUGGGAGAAUCAGCAGAACTT against Set,-2.77 (active)
8,GCAGGAUUGAAACAUGUAUTT against Tcl1b3,-0.298 (inactive)
9,GGACACUGCAAAAGAGGAGTT against Defa4,1.37 (inactive)
10,GGCUGAAGCUCGACUGAAGTT against Abcf3,2.35 (active)
11,GGAACUGAUGAUGGACCAGTT against Slc4a1,3.39 (active)
12,GGCAUUAGGAUACAUAACATT against Rpgrip1l,-0.743 (inactive)
13,CCAGCUUUUACCUAAUACCTT against Ggt1,0.0683 (inactive)
14,CCAUUCUACACUUUUCCACTT against Krtap1-5,-0.909 (inactive)
15,GGACUGUGACAUAUUCUUUTT against Zfp54,2.74 (active)
16,GGACUAUUUGGAAACCUCCTT against Olfr1366,-0.304 (inactive)
17,CCCACUGAUGAUUACGUUCTT against Irf5,-0.247 (inactive)
18,GCUUUGAUUUAUGAGGUCATT against Ttc30a1,0.251 (inactive)
19,GGACUCUGAUCUCUAUCAGTT against Tac2,-0.357 (inactive)
20,GGGACUUUCGUAAUAAACCTT against Lman1,-1.26 (inactive)
21,CCUUUGAAUCCCAGGUUCATT against Lmo1,3.05 (active)
22,GCUAGUGGUAAGUCAACCATT against Iqsec1,-0.882 (inactive)

row,Sequence,z-score
1,GGCUCUCAACUAAAGCAGCTT against Snu13,-1.18 (inactive)
2,GGCCCUAGAUAUUGAUUUUTT against Rbp2,-0.338 (inactive)
3,CCAUAUCGAGUACCUCCAATT against Rtn4rl1,-0.522 (inactive)
4,GCUGUUCCUCUUUCUUUCUTT against Olfr522,0.315 (inactive)
5,GGUUCCAACAAUUGUAAAGTT against Chl1,-0.00378 (inactive)
6,GGAAGUUACAGAUGUGGCUTT against Nog,-0.879 (inactive)
7,GGCCAUGUUCCACACAUUATT against Grm1,1.49 (inactive)
8,UGAUAUCGGAACAGAGAUGTT against Tbx15,-0.467 (inactive)
9,GGAUAUCCUUUCAAUAGAATT against Mcf2,-0.225 (inactive)
10,GGUUUUCCUAAAGUCAACATT against Bfar,-2.24 (active)
11,GGUAUUAGAAGAUAAUGACTT against Akt3,-1.12 (inactive)
12,GGCAUUCAAACCUCUCGUGTT against Dcn,-0.921 (inactive)
13,GCUCAUAUACACCAUUUCUTT against Tmem171,-1.12 (inactive)
14,GGCCAUUUCUAUGAAAUUATT against Olfr1016,-2 (active)
15,CCUAGUGUGUUAAUUGUAATT against Ric1,-1.28 (inactive)
16,CCACUUCAUGAUUGAGUGCTT against Phf8-ps,-0.836 (inactive)
17,GGACUCUCAAUGAUGAAUATT against Map7d3,1.85 (inactive)
18,GGAUCACAUCGAGAAAACCTT against Utrn,-1.57 (inactive)
19,GCAGAAUAUUAACCAGUGUTT against Ptp4a2,1.15 (inactive)
20,CGUGGAACAUAAGAAUGGATT against Gapdhs,0.269 (inactive)
21,GGACUACUUCCCAAGAAUUTT against Gle1,0.365 (inactive)
22,CCUAGUCAUAUUCUACAGUTT against Iqca1l,0.77 (inactive)

row,Sequence,z-score
1,CCUAAAGAAAGGUUAAAGATT against Sfr1,-0.763 (inactive)
2,GGAAUUUGAGAUUGAAUGUTT against Katnbl1,0.478 (inactive)
3,GGAGGUUCAACAUGAAAAUTT against Lingo2,-0.253 (inactive)
4,GGCCCAGUCCGAUAUUCUATT against Phxr4,-0.797 (inactive)
5,GGAAGAUGUGAAAUUGCUUTT against Dars2,2.23 (active)
6,CCAUCCUAAGCAGAGUCACTT against Frg2f1,-0.446 (inactive)
7,CCUAGAUUCUCCAAACUAATT against D630029K05Rik,-0.238 (inactive)
8,CCAUAGCUCUGGAAUGGUGTT against Kcnt1,-2.59 (active)
9,CCCUUAUUGAUUCUUCAAGTT against Ngp,0.342 (inactive)
10,GGAGGUCAGACCAGUUUACTT against Htr3b,2.15 (active)
11,CGGCUCAUCCGAUAUAUCCTT against Hcn2,-1.39 (inactive)
12,CCGGAUUCGAGAGGUGAUGTT against Lrrc52,0.0804 (inactive)
13,GCAGCUUGAGUUCUCGAAUTT against BC049715,0.971 (inactive)
14,GGAAAAACUGUGCAAAUAATT against Krt75,1.26 (inactive)
15,GGCUUUAGCAGAUGAGCGATT against Sptbn4,-0.0568 (inactive)
16,GGACCUAUUACCUCAAUGATT against Spatc1l,-2.59 (active)
17,CGUCUACCCGGAAUUUCAGTT against Sdha,-1.42 (inactive)
18,GGAUGCCUGAGUGCUACAUTT against Lsm4,-0.837 (inactive)
19,CCUAUGUCCACCACAAAUGTT against Ifi209,-0.14 (inactive)
20,CCUAGACAAAGUUUCAAACTT against Xrcc4,-0.662 (inactive)
21,GGUUGGAAAUGAAAUCAAUTT against Erc2,2.36 (active)
22,GGUUAUAGCAUCCUUAACUTT against Tmem208,1.06 (inactive)

row,Sequence,z-score
1,CCUUAGGAUAGAAACAAAGTT against Mypn,1.01 (inactive)
2,GCAUCCUUUGUCGAAGUGGTT against Clec18a,-0.495 (inactive)
3,GGAUCUCGAGCUGACAGAATT against Arhgap33os,1.31 (inactive)
4,GGAAAAGUAUCCAUGUCACTT against Impa1,-1.75 (inactive)
5,CCCUCAGUUGGUCACAUGUTT against Mpc1,-0.182 (inactive)
6,CCACCACCAUCUAAAUAUATT against Ckap2l,-1.62 (inactive)
7,GGGAGGAAGAAGAAGGUCATT against Atp1b4,-0.193 (inactive)
8,GCGAGAGAUUCUUUCCCUGTT against Traf6,-1.24 (inactive)
9,GGUCAUCCGAGAUUUCACCTT against Elavl3,-0.944 (inactive)
10,CCAUAUCUCAUGAGGAAGGTT against Olfr1368,1.53 (inactive)
11,GGUGUAAGAGCUUUGGCCUTT against Gm5420,2.35 (active)
12,GCCGUUUGUACCUUGUCAGTT against 4933430I17Rik,-3.01 (active)
13,GCUGGUGCAUUACUGAGGUTT against Olfr69,0.434 (inactive)
14,GGACAAUGUGGACUUUGAUTT against Edem2,-2.33 (active)
15,CGUAUAUCCGGUCAGAAGATT against Cnot4,0.634 (inactive)
16,CCUACGUGAUCAACAAGCATT against Fxn,0.682 (inactive)
17,GGAUACAUUAAUUGUUUGGTT against Ppp4r3b,2.55 (active)
18,GCCGAUAGCAUAGACAGUGTT against Kansl2,0.6 (inactive)
19,GGACCUCAGUCACUUCCAATT against Etv4,2.93 (active)
